Experimental data as given in PubChem BioAssay (NCATS).
Results filed as inconclusive are left out. The source made the active and inactive calls. Calls come from the whole dose curve; as a rule, active = well fitted cell-killing curve with a large enough effect; inconclusive = small, poorly fitted or top-dose-only effect, or effect the other way; inactive = no such curve, though single readings can be large or run the other way. Starred links: 1 amine or outer side, 2 acyl side, 3 side chain; linkers in the order of their positions; H or OH if unused. Positions of bridges follow the written chain, without caps; N, C: chain ends. Non-standard residues stand in square brackets, D forms with d. Residues, ends and D or L forms follow the SMILES beside them. Chains are numbered I, II in the order given. *: point of attachment. Actinocin(9to1) = Cc1c2oc3c(C)ccc(C(=O)[*:1])c3nc-2c(C(=O)[*:2])c(N)c1=O; NMeV = CN[CH](C(=O)O)C(C)C; Cbz = O=C(OCc1ccccc1)*; Sar = CNCC(=O)O

Assay: qHTS of pediatric cancer cell lines to identify multiple opportunities for drug repurposing: Confirmatory screen for Rh30 cells (AID 1347126); note: nearly all actives have a fitted effect of over 55% in size
Settings: Rh30 rhabdomyosarcoma cell viability; series mostly up to 45.9 µM
Method in brief: (§1)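 Cells (500-1,000/well) rested 5 h, then received compounds for 48 h; metabolically active cells were measured by CellTiter-Glo luminescence. Final concentrations spanned up to 46 µM (MIPE, 11-point) or 0.59 nM-46 µM (NPC, 8-point) in primary screens, 11-point in follow-ups.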
Potency is the fitted concentration of half-maximal effect.

Structure (SMILES)	Potency
O=C(O)c1ccc(Nc2ncc3c(n2)-c2ccc(Cl)cc2C(c2c(F)cccc2F)=NC3)cc1	inactive
Oc1ccc(-c2ccc(-c3cc(Nc4cccc(CNC5CC5)c4)n[nH]3)cc2)c(O)c1	5.22 µM (active)
COc1cc2ncnc(Nc3cccc(Br)c3)c2cc1OC	9.27 µM (active)
CCN(CC)Cc1ccc2cc(COC(=O)Nc3ccc(C(=O)NO)cc3)ccc2c1	inactive
COc1cccc2c1C(=O)c1c(O)c3c(c(O)c1C2=O)C[C@@](O)(C(=O)CO)C[C@@H]3O[C@H]1C[C@H](N)[C@H](OC2CCCCO2)[C@H](C)O1 (stereo partly specified)	inactive
CNC(=O)c1ccc(Nc2cc(Nc3ccccc3S(=O)(=O)C(C)C)c3cc[nH]c3n2)nc1	4.14 µM (active)
CC(C)C[C@@H](C=O)NC(=O)[C@H](CC(C)C)NC(=O)[C@H](CC(C)C)NC(=O)OCc1ccccc1 (Cbz-Leu-Leu-Leu-aldehyde)	3.29 µM (active)
CC(C)NC[C@@H](C(=O)N1CCN(c2ncnc3c2[C@H](C)C[C@H]3O)CC1)c1ccc(Cl)cc1	8.27 µM (active)
NS(=O)(=O)OC[C@@H]1C[C@@H](n2ccc3c(N[C@H]4CCc5ccccc54)ncnc32)C[C@H]1O	inactive
CC1(C)O[C@@H]2C[C@H]3[C@@H]4CCC5=CC(=O)C=C[C@]5(C)[C@@H]4[C@@H](O)C[C@]3(C)[C@]2(C(=O)CO)O1	inactive
CC(=O)O[C@@]12CO[C@H]1C[C@H](O)[C@@]1(C)C(=O)[C@H](O)C3=C(C)[C@@H](OC(=O)C(O)[C@@H](NC(=O)OC(C)(C)C)c4ccccc4)C[C@@](O)([C@@H](OC(=O)c4ccccc4)[C@@H]21)C3(C)C (stereo partly specified)	inactive

Assay: qHTS of pediatric cancer cell lines to identify multiple opportunities for drug repurposing: Confirmatory screen for Saos-2 cells (AID 1347127); note: nearly all actives have a fitted effect of over 60% in size
Settings: Saos-2 osteosarcoma cell viability; series mostly up to 45.9 µM
Method in brief: as §1

Structure (SMILES)	Potency
CN(C)c1ccc(C(=O)NCCCCCCC(=O)NO)cc1	2.93 µM (active)
Cc1cc(Nc2ncc3c(n2)N(C)C(=O)N(c2cc(NC(=O)c4cccc(C(F)(F)F)c4)ccc2C)C3)n(C)n1	0.585 µM (active)
CC(C)N1[N]C(=C2C=c3cc(O)ccc3=N2)c2c(N)ncnc21	10.4 µM (active)
CC(=O)[C@]1(O)Cc2c(O)c3c(c(O)c2[C@@H](O[C@H]2C[C@H](N)[C@@H](O)[C@H](C)O2)C1)C(=O)c1ccccc1C3=O	inactive
COc1cc(OC)c(C=CS(=O)(=O)Cc2ccc(OC)c(NCC(=O)O)c2)c(OC)c1	0.329 µM (active)
O=C(NCc1ccccc1)[C@H](Cc1ccccc1)NC(=O)[C@@H]1O[C@@H]1C(=O)NCCc1ccc(O)cc1	inactive
CC(=O)SCC(Cc1ccccc1)C(=O)NCC(=O)OCc1ccccc1 (stereo unspecified)	inactive
Cc1nc(NC(=O)N2CCC[C@@H]2C(N)=O)sc1-c1ccnc(C(C)(C)C(F)(F)F)c1	5.85 µM (active)
Oc1cc(-c2nc(-c3ccccc3)[nH]c2-c2ccncc2)ccc1Cl	2.61 µM (active)
COc1cc([C@@H]2c3cc4c(cc3[C@@H](O[C@@H]3O[C@@H]5CO[C@@H](c6cccs6)O[C@@H]5[C@H](O)[C@@H]3O)[C@H]3COC(=O)[C@H]23)OCO4)cc(OC)c1O	inactive
Cn1cc(CNCC2CCN(c3ncc(C(=O)NO)cn3)CC2)c2ccccc21	0.208 µM (active)
N#Cc1c(NC(=O)c2cccc3ccccc23)sc2c1CCCC2	0.261 µM (active)
COc1ccc2c(c1OC)C(=O)OC2[C@H]1c2c(cc3c(c2OC)OCO3)CCN1C (stereo partly specified)	inactive
Oc1ccc(-c2ccc(-c3cc(Nc4cccc(CNC5CC5)c4)n[nH]3)cc2)c(O)c1	9.27 µM (active)
COc1cc2ncnc(Nc3cccc(Br)c3)c2cc1OC	inactive
CCN(CC)Cc1ccc2cc(COC(=O)Nc3ccc(C(=O)NO)cc3)ccc2c1	inactive
CNC(=O)c1ccc(Nc2cc(Nc3ccccc3S(=O)(=O)C(C)C)c3cc[nH]c3n2)nc1	5.85 µM (active)
CC(C)C[C@@H](C=O)NC(=O)[C@H](CC(C)C)NC(=O)[C@H](CC(C)C)NC(=O)OCc1ccccc1 (Cbz-Leu-Leu-Leu-aldehyde)	1.47 µM (active)
CC(C)NC[C@@H](C(=O)N1CCN(c2ncnc3c2[C@H](C)C[C@H]3O)CC1)c1ccc(Cl)cc1	6.57 µM (active)
NS(=O)(=O)OC[C@@H]1C[C@@H](n2ccc3c(N[C@H]4CCc5ccccc54)ncnc32)C[C@H]1O	inactive
CC1(C)O[C@@H]2C[C@H]3[C@@H]4CCC5=CC(=O)C=C[C@]5(C)[C@@H]4[C@@H](O)C[C@]3(C)[C@]2(C(=O)CO)O1	inactive
CC(=O)O[C@@]12CO[C@H]1C[C@H](O)[C@@]1(C)C(=O)[C@H](O)C3=C(C)[C@@H](OC(=O)C(O)[C@@H](NC(=O)OC(C)(C)C)c4ccccc4)C[C@@](O)([C@@H](OC(=O)c4ccccc4)[C@@H]21)C3(C)C (stereo partly specified)	0.0131 µM (active)

Assay: qHTS of pediatric cancer cell lines to identify multiple opportunities for drug repurposing: Confirmatory screen for OHS-50 cells (AID 1347128);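 note: compound exposure lasted 48 h at 37 degrees C; nearly all actives have a fitted effect of over 55% in size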
Settings: OHS-50 osteosarcoma cells viability; series mostly up to 45.9 µM
Method in brief: as §1

Structure (SMILES)	Potency
O=C(O)C[C@H](O)C[C@H](O)C=Cc1c(C2CC2)nc2ccccc2c1-c1ccc(F)cc1	10.4 µM (active)
CC(C)N1[N]C(=C2C=c3cc(O)ccc3=N2)c2c(N)ncnc21	5.22 µM (active)
CC(=O)N1CCN(c2ccc(OCc3nn(C)c(C)c3-c3cccc4c(CCCOc5cccc6ccccc56)c(C(=O)O)n(Cc5cccnc5)c34)cc2)CC1	inactive
CC(=O)[C@]1(O)Cc2c(O)c3c(c(O)c2[C@@H](O[C@H]2C[C@H](N)[C@@H](O)[C@H](C)O2)C1)C(=O)c1ccccc1C3=O	1.31 µM (active)
CN[C@H]1[C@@H](O)[C@@H]2O[C@@H]3O[C@H](C)CC(=O)[C@]3(O)O[C@@H]2[C@@H](NC)[C@H]1O	inactive
O=C(NCc1ccccc1)[C@H](Cc1ccccc1)NC(=O)[C@@H]1O[C@@H]1C(=O)NCCc1ccc(O)cc1	inactive
COc1ccc(C(C)=O)c(O)c1	inactive
CC(=O)SCC(Cc1ccccc1)C(=O)NCC(=O)OCc1ccccc1 (stereo unspecified)	inactive
Oc1cc(-c2nc(-c3ccccc3)[nH]c2-c2ccncc2)ccc1Cl	18.5 µM (active)
COc1cccc2c1C(=O)c1c(O)c3c(c(O)c1C2=O)C[C@@](O)(C(=O)CO)C[C@H]3O[C@H]1C[C@H](N)[C@H](O)[C@H](C)O1	2.61 µM (active)
CO[C@@H]1[C@@H](O)[C@H](O)[C@@H](n2c3c(Cl)cccc3c3c4c(c5c6cccc(Cl)c6[nH]c5c32)C(=O)NC4=O)O[C@@H]1CO	2.61 µM (active)
C#CCC(Cc1cnc2nc(N)nc(N)c2n1)c1ccc(C(=O)N[C@@H](CCC(=O)O)C(=O)O)cc1 (stereo partly specified)	0.0414 µM (active)
Cn1cc(CNCC2CCN(c3ncc(C(=O)NO)cn3)CC2)c2ccccc21	0.131 µM (active)
COc1cccc2c1C(=O)c1c(O)c3c(c(O)c1C2=O)C[C@@](O)(C(C)=O)C[C@H]3O[C@H]1C[C@H](N)[C@H](O)[C@H](C)O1	2.08 µM (active)
Cc1c2oc3c(C)ccc(C(=O)NC4C(=O)NC(C(C)C)C(=O)N5CCCC5C(=O)N(C)CC(=O)N(C)C(C(C)C)C(=O)OC4C)c3nc-2c(C(=O)NC2C(=O)NC(C(C)C)C(=O)N3CCCC3C(=O)N(C)CC(=O)N(C)C(C(C)C)C(=O)OC2C)c(N)c1=O (stereo unspecified) (I: TVP[Sar][NMeV] / II: TVP[Sar][NMeV]; ester I:1-I:C, II:1-II:C; linker I:N-II:N via Actinocin(9to1); configuration not given here)	0.0369 µM (active)
CC(=O)O[C@H]1C[C@@H]2CC[C@H]3[C@H]4C[C@H]([N+]5(C)CCCCC5)[C@@H](OC(C)=O)[C@@]4(C)CC[C@@H]3[C@@]2(C)C[C@H]1N1CCCCC1	16.5 µM (active)
C=CCNC1=C2C[C@@H](C)C[C@H](OC)[C@@H](O)[C@@H](C)C=C(C)[C@H](OC(N)=O)[C@@H](OC)C=CC=C(C)C(=O)NC(=CC1=O)C2=O	11.7 µM (active)
CCC(C(=O)O)C1CCC(C)C(C(C)C(O)C(C)C(=O)C(CC)C2OC3(C=CC(O)[C@@]4(CC[C@](C)(C5CC[C@@](O)(CC)C(C)O5)O4)O3)C(C)CC2C)O1 (stereo partly specified)	0.369 µM (active)
COc1ccc2c(c1OC)C(=O)OC2[C@H]1c2c(cc3c(c2OC)OCO3)CCN1C (stereo partly specified)	inactive
O=C(O)c1ccc(Nc2ncc3c(n2)-c2ccc(Cl)cc2C(c2c(F)cccc2F)=NC3)cc1	inactive
Oc1ccc(-c2ccc(-c3cc(Nc4cccc(CNC5CC5)c4)n[nH]3)cc2)c(O)c1	1.47 µM (active)
COc1cc2ncnc(Nc3cccc(Br)c3)c2cc1OC	10.4 µM (active)
COc1cccc2c1C(=O)c1c(O)c3c(c(O)c1C2=O)C[C@@](O)(C(=O)CO)C[C@@H]3O[C@H]1C[C@H](N)[C@H](OC2CCCCO2)[C@H](C)O1 (stereo partly specified)	14.7 µM (active)
CNC(=O)c1ccc(Nc2cc(Nc3ccccc3S(=O)(=O)C(C)C)c3cc[nH]c3n2)nc1	8.27 µM (active)
CC(C)C[C@@H](C=O)NC(=O)[C@H](CC(C)C)NC(=O)[C@H](CC(C)C)NC(=O)OCc1ccccc1 (Cbz-Leu-Leu-Leu-aldehyde)	0.928 µM (active)
NS(=O)(=O)OC[C@@H]1C[C@@H](n2ccc3c(N[C@H]4CCc5ccccc54)ncnc32)C[C@H]1O	inactive
CC1(C)O[C@@H]2C[C@H]3[C@@H]4CCC5=CC(=O)C=C[C@]5(C)[C@@H]4[C@@H](O)C[C@]3(C)[C@]2(C(=O)CO)O1	inactive
CC(=O)O[C@@]12CO[C@H]1C[C@H](O)[C@@]1(C)C(=O)[C@H](O)C3=C(C)[C@@H](OC(=O)C(O)[C@@H](NC(=O)OC(C)(C)C)c4ccccc4)C[C@@](O)([C@@H](OC(=O)c4ccccc4)[C@@H]21)C3(C)C (stereo partly specified)	0.0233 µM (active)
